Our source for the activation (% of full agonist control) and activation (% of partial agonist control) values is PubChem BioAssay AID504452 (The Scripps Research Institute Molecular Screening Center, 2011).

Active and inactive are the calls of the source. No stated cut-off is given here; in the data, active means activation above about 85%; inactive means the rest.

The assay deals with Peroxisome proliferator-activated receptor gamma (Homo sapiens) (UniProt P37231). The experiment in a line: partial agonism at human PPARgamma receptor – cell-based, luciferase reporter, luminescence, primary screen (AID 504452).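 Further: Cos-1 cells carrying PPARgamma and a response element luciferase reporter.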 To be noted: cell-based PPARg luciferase reporter, at 5 µM, stronger effect = higher value; activation (% of full agonist control): measured here: relative to full agonist control. On the technique in general: Reporter assays use an easily measured gene product as a stand-in for the process of interest.
Sequence of Peroxisome proliferator-activated receptor gamma (Homo sapiens) (P37231 whole entry, looked up): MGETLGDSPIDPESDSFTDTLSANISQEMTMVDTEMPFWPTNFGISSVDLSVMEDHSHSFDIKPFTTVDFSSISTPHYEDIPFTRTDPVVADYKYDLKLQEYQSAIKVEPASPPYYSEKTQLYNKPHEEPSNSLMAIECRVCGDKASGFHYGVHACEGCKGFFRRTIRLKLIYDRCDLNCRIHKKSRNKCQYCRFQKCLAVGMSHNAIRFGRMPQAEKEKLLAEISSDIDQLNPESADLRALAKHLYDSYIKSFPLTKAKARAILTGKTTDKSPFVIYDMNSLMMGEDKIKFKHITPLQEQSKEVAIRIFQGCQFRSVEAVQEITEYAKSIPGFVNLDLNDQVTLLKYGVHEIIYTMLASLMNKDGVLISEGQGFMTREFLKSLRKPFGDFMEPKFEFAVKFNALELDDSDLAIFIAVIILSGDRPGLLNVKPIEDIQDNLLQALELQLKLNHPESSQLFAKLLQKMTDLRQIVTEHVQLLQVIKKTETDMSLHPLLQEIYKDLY

For the compound `CC(Oc1ccc(F)cc1)C(=O)Nc1cc(S(=O)(=O)N2CCOCC2)ccc1N1CCCCC1` (configuration not stated), the activation (% of full agonist control) stood at 33.8% and the activation (% of partial agonist control) was 74.8% (inactive).
On the same counts, the results for `Cn1nc(-c2ccccc2)c(CO)c1Oc1cccc(C(F)(F)F)c1` are 30.3% and 67% (inactive).
The matching figures for `COc1ccc(-c2nn(-c3ccccc3)cc2/C=C2/SC(=S)N(CCC(=O)O)C2=O)c(C)c1`: 44.4% and 98.3% (active).
The matching figures for `O=C(NCCCn1ccnc1)C(=O)NCC(c1cccnc1)N1CCN(c2ccc(F)cc2)CC1` (configuration not stated): 31.2% and 69% (inactive).
As to `Cc1ccc(O)c(C(=O)c2cc(C#N)c(=O)n(C(C)c3ccccc3)c2)c1` (configuration not stated), the activation (% of full agonist control) was found to be 33.3% and the activation (% of partial agonist control) was 73.7% (inactive).
On the same counts, the results for `O=c1[nH]c2cc3c(cc2cc1CN(CCN1CCOCC1)C(=S)NCC1CCCO1)OCO3` (configuration not stated) are 26.6% and 59% (inactive).
Turning to `Cc1cc(C)c2nc(N3C(=O)C(O)=C(C(=O)c4ccco4)C3c3ccc(O)cc3)sc2c1` (configuration not stated), the activation (% of full agonist control) stood at 40.2% and the activation (% of partial agonist control) was 89.1% (active).
On to `O=C(Nc1c(C(=O)Nc2ccc3c(c2)OCCO3)cnn1-c1ccccc1Cl)c1ccco1`, for which the activation (% of full agonist control) was determined as 47.5% and the activation (% of partial agonist control) was 105% (active).
The matching figures for `Cc1ccc(S(C)=O)cc1-n1c(=O)n(Cc2ccccc2)c(=O)c2[nH]cnc21` (configuration not stated): 12.8% and 28.4% (inactive).
Regarding `O=C1C(=O)N(Cc2ccccc2)C(c2cccc(O)c2)/C1=C(\O)c1ccc2c(c1)OCCO2` (configuration not stated), the activation (% of full agonist control) was found to be 25.6% and the activation (% of partial agonist control) was 56.7% (inactive).
On the same counts, the results for `CN1CCN(S(=O)(=O)c2ccc(Sc3nc4ccccc4[nH]3)c3nsnc23)CC1` are 43.8% and 96.9% (active).
The matching figures for `O=C(Nc1cc(Cl)ccc1O)c1cc2n(n1)C(C(F)(F)F)CC(c1ccc3c(c1)OCO3)N2` (configuration not stated): 35% and 77.5% (inactive).
On the same counts, the results for `COc1ccc(NC(=O)C(=O)c2cn(CC(=O)N3CCCC3)c3ccccc23)c(OC)c1` are 32.9% and 72.7% (inactive).
For the compound `COc1ccc2c(c1)c(=O)c(C(=O)c1ccc(C)cc1)cn2CC(=O)Nc1ccc(F)cc1`, the activation (% of full agonist control) came out at 45% and the activation (% of partial agonist control) was 99.5% (active).
On the same counts, the results for `Cc1ccc2nc(N3C(=O)C(O)=C(C(=O)c4ccco4)C3c3cccc(O)c3)sc2c1` (configuration not stated) are 46.7% and 103% (active).
Consider `COC(=O)c1sc(N2C(=O)C(=O)/C(=C(/O)c3ccc(C)cc3)C2c2ccco2)nc1C` (configuration not stated), for which the activation (% of full agonist control) amounted to 37.7% and the activation (% of partial agonist control) was 83.5% (inactive).
The matching figures for `O=C(NC(Cc1ccccc1)C(=O)O)/C(=C/c1cccc([N+](=O)[O-])c1)NC(=O)c1ccco1` (configuration not stated): 41.5% and 91.8% (active).
The matching figures for `O=C(CN1c2cccc3cccc(c23)S1(=O)=O)N1CCN(c2ccc(F)cc2)CC1`: 34.1% and 75.5% (inactive).
On the same counts, the results for `CC(Oc1ccc(F)cc1)C(=O)Nc1ccc(N2CCOCC2)cc1N1CCOCC1` (configuration not stated) are 31.2% and 69.2% (inactive).
`O=C(Cn1c(=O)c(=O)n(Cc2ccccc2)c2ccc(Cl)cc21)Nc1cccc(F)c1`: the activation (% of full agonist control) came to 25.4% and the activation (% of partial agonist control) was 56.2% (inactive).
On the same counts, the results for `O=C(c1cc(-c2ccco2)nc2ccccc12)N1CCCC(C(F)(F)F)C1` (configuration not stated) are 27.6% and 61% (inactive).
The matching figures for `Cc1ccc(S(=O)(=O)Nc2ccccc2F)cc1C(=O)N1CCN(c2ccccc2O)CC1`: 33% and 73% (inactive).
On the same counts, the results for `CCOc1cccc(/C(O)=C2/C(=O)C(=O)N(Cc3ccco3)C2c2ccncc2)c1` (configuration not stated) are 41.1% and 91% (active).
On to `COc1cc(CN2CCN(c3cccc(C)c3C)CC2)cc([N+](=O)[O-])c1O`, for which the activation (% of full agonist control) worked out at 33.7% and the activation (% of partial agonist control) was 74.7% (inactive).
The matching figures for `CN(CCNC(=O)C1CCCN(c2ncnc3c2nc2n3CCCCC2)C1)Cc1ccccc1` (configuration not stated): 49% and 109% (active).
With `CCOc1cc(N2CCOCC2)c(OCC)cc1NC(=O)c1oc2ccccc2c1C`, the activation (% of full agonist control) was found to be 29.4% and the activation (% of partial agonist control) is 65.1% (inactive).
On the same counts, the results for `O=C(c1ccc(F)cc1)c1cn(Cc2ccc(F)cc2)c2cc3c(cc2c1=O)OCCO3` are 37.8% and 83.8% (inactive).
On the same counts, the results for `Cc1ccc2nc(N3C(=O)C(O)=C(C(=O)c4ccc(C)o4)C3c3ccco3)sc2c1` (configuration not stated) are 45.8% and 101% (active).
The matching figures for `COc1ccc(O)c(C(=O)c2cc(C#N)c(=O)n(-c3ccc(Cl)cc3)c2)c1`: 40% and 88.5% (active).
As for `COc1ccc(N2CCN(C3CC(=O)N(Cc4ccc(N5CCCC5=O)cc4)C3=O)CC2)cc1` (configuration not stated), the activation (% of full agonist control) is 27.6% and the activation (% of partial agonist control) is 61.2% (inactive).
The matching figures for `Cc1cc(C(=O)CN2C(=O)C(=O)N(Cc3ccccc3)C2=O)c(C)n1Cc1ccc(F)cc1`: 38% and 84.1% (inactive).
For the compound `O=C(C1CC(=O)N(c2ccc3c(c2)OCCO3)C1)N1CCN(c2ccccc2O)CC1` (configuration not stated), the activation (% of full agonist control) stood at 31.6% and the activation (% of partial agonist control) is 69.9% (inactive).
For the compound `O=C(COc1coc(CN2CCc3ccccc3C2)cc1=O)Nc1cccc(Cl)c1`, the activation (% of full agonist control) was found to be 29.2% and the activation (% of partial agonist control) is 64.6% (inactive).
The matching figures for `Cc1cc(C)c2nc(N3C(=O)C(O)=C(C(=O)c4ccco4)C3c3cccc(O)c3)sc2c1` (configuration not stated): 29% and 64.1% (inactive).
On the same counts, the results for `COc1cccc(C2CC(=O)N3CN(c4ccccc4F)CSC3=C2C#N)c1` (configuration not stated) are 31.6% and 69.9% (inactive).
The matching figures for `COc1cccc(Cn2nc3c4cc(F)ccc4n(Cc4ccc(F)cc4)cc-3c2=O)c1`: 38.8% and 85.9% (active).
